In PMC4336329 (PLoS ONE, 2015):
Out of some 310,000 compounds screened, about 14,000 (4.5%) showed an effect of 50% or more. The effect is printed as a negative number. What follows is part of a selection rich in strong results, with near analogues and random picks from the rest.

Each molecule was assayed against human ether-à-go-go-related gene (hERG) potassium channel (human, UniProt Q12809) (assay: primary screen, population patch clamp on CHO cells stably expressing hERG; higher = less effect of the substance).
Chain of human ether-à-go-go-related gene (hERG) potassium channel (Q12809 whole entry, looked up): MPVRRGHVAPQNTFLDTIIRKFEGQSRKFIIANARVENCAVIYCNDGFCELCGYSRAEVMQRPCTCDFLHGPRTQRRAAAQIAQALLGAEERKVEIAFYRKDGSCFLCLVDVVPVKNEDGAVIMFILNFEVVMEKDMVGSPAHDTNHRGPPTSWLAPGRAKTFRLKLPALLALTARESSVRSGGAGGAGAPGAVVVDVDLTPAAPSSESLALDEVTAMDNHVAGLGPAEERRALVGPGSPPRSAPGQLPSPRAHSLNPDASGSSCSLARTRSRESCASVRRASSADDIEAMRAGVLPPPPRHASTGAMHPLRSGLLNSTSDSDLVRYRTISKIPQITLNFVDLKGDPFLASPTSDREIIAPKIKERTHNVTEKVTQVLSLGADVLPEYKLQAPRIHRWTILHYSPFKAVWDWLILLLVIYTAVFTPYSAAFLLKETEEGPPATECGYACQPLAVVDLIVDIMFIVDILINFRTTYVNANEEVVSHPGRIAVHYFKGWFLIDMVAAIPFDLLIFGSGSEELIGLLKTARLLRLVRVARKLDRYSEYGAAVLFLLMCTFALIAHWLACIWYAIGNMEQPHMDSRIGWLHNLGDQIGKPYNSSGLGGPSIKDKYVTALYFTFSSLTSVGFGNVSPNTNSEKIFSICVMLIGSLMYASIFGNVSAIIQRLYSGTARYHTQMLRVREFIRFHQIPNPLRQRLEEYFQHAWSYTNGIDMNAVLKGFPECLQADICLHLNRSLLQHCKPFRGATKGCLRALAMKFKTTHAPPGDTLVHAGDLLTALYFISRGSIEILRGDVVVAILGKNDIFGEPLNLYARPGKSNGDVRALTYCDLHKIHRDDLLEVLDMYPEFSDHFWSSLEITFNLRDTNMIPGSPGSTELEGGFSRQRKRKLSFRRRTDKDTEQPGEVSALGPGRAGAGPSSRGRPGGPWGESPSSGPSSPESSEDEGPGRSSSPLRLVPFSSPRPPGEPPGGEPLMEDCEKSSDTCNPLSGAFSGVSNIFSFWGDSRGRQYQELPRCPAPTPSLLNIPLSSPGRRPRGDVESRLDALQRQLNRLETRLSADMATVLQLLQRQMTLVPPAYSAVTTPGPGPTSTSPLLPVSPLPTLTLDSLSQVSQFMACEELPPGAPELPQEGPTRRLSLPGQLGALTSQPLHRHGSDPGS
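Further: peak tail current of the secondary pulse compared with the same well before compound.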

Row | Compound | hERG current change (%, negative = inhibition) at 10uM [%]
1 | O=C(C1=C[C@H](c2ccccc2)C[C@H](OCc2ccc(CO)cc2)O1)N1CCN(Cc2ccc3c(c2)OCO3)CC1 | -39.5
2 | CCOc1ccc2[nH]c(=O)c(CN(CCOC)C(=O)N3CCOCC3)cc2c1 | 13.5
3 | O=C(CSCc1ccccc1)Nc1ccc(S(=O)(=O)N2CCOCC2)cc1 | -17.7
4 | CC(C)C(=O)Nc1ccc2c(c1)nc(CCN1CCN(c3ccccc3)CC1)n2C | -40.4
5 | CN1CCN(C2CCCCC2NS(=O)(=O)c2ccccc2)CC1 (stereo not drawn) | 9.24
6 | CCCCCCCOC(=O)C1=C(C)Nc2ncnn2C1c1cccs1 (stereo not drawn) | -0.122
7 | O=C(C1CCN(Cc2nc(-c3ccc(Cl)cc3)no2)CC1)N1CCOCC1 | -61.9
8 | Cc1ccc(-c2nc(CS(=O)CC(=O)NC3CC3)c(C)o2)cc1 (stereo not drawn) | 6.39
9 | COC/C=C/C1=CC2=CC(=O)C(C)(OC(=O)c3cnc4ccccc4n3)C(=O)C2=CN1c1ccc(OC)cc1 (stereo not drawn) | -4.95
10 | Cc1ccc(OCC(O)CN2CCN(CCO)CC2)c(C)c1.Cl (stereo not drawn) | 4.18
11 | COc1ccc(C2SCCN2C(=O)c2ccc([N+](=O)[O-])cc2)cc1 (stereo not drawn) | -70
12 | CC(NC(=O)C(C)N1CCN(Cc2ccccc2)CC1)c1ccc(F)cc1 (stereo not drawn) | 5.35
13 | COCCCNCC1C(Oc2ccc(Cl)cc2)C(=O)N1c1ccccc1C (stereo not drawn) | -8.54
14 | CN(CC(=O)Nc1cccc(F)c1)C(=O)Cc1n[nH]c(=O)c2ccccc12 | 5.31
15 | CCNC(=S)Nc1cc(OCC)c(NC(=O)c2ccco2)cc1OCC | -1.82
16 | CCN(CC)S(=O)(=O)c1cccc(C(=O)OCC(=O)Nc2ccccc2OC(F)F)c1 | -7.37
17 | COC(=O)CSc1nnc(SCc2ccc(Cl)cc2)s1 | -0.477
18 | O=C(NC(=S)Nc1cccc(Cl)c1N1CCCCC1)c1cccs1 | 22.7
19 | Cc1nc(NC(=O)C2CCCCC2C(=O)O)sc1C (stereo not drawn) | 12
20 | C=CCC1(CC=C)CCCN1C(=O)C1CCC(=O)N(CCc2ccc(Cl)cc2)C1 (stereo not drawn) | -60
21 | COc1ccc2[nH]c(CN3CCC(CO)(CCOc4ccccc4)CC3)c(C)c2c1 | -45.3
22 | CCCCCCCCCCCCCCCC[N+](C)(C)CCN(Cc1ccc(OC)cc1)c1ncccn1.[Br-] | -75
23 | Cc1sc2ncnc(N[C@@H](Cc3ccccc3)C(=O)O)c2c1C | 14

Row | Compound | hERG current change (%, negative = inhibition) at 10uM [%]
24 | O=C(O)c1ccc2c(c1)C(=O)N(c1cccc(S(=O)(=O)Nc3cccc(C(F)(F)F)c3)c1)C2=O | 21.1
25 | CCOC(=O)C1(CCOc2ccccc2)CCN(Cc2cccc3c2OCO3)CC1 | -64.6
26 | CCOC(=O)c1sc(NC(=O)CSc2nc(C)cc(C)c2C#N)c(C#N)c1C | 8.19
27 | CN(C)/C=C1\C(=O)NN=C1C(F)(F)F | 4.44
28 | CC(C)(C)c1ccccc1NC(=O)c1ccc2c(c1)SC1=NS(=O)(=O)CCN12 | 6.51
29 | CCCN1CCC(=O)N(CCSc2ccc(NC(C)=O)cc2)CC1 | 6.8
30 | O=C(c1ccco1)N1CCc2ccccc21 | -3.68
31 | Cc1c(C(=O)NCc2ccco2)oc2c(F)cccc12 | 1.08
32 | Cc1ccc(C)c(-c2ccc(=O)n(Cc3c(F)cccc3Cl)n2)c1 | 3.88
33 | Fc1ccc(CSc2nnc3ccc(-c4ccncc4)nn23)cc1 | -70.1
34 | Cc1ccccc1NC(=S)N(CCCN1CCOCC1)Cc1cccs1 | -39.9
35 | CS(=O)(=O)N(CC(=O)Nc1ccccc1C(=O)NCc1ccco1)c1ccc2c(c1)OCCO2 | -5.03
36 | CCN1CCCC1CNC(=O)c1ccc(Sc2ccccc2Cl)c([N+](=O)[O-])c1 (stereo not drawn) | -64.1
37 | Cc1ccc(C)c(Cn2c(=O)n(CCCC(=O)NCc3ccco3)c(=O)c3ccccc32)c1 | 0.892
38 | OCC1(Cc2ccccc2)CCN(C2CCN(c3ccccc3F)CC2)CC1 | -68.8
39 | COc1ccc(CCNCC(O)c2ccccc2)cc1.O=C(O)C(=O)O (stereo not drawn) | -11.4
40 | COc1ccc(C(=O)N2CCCC2=O)cc1 | 17
41 | O=C(CN1CCOCC1)Nc1ncc(Cc2cccc(Cl)c2Cl)s1 | -51.4
42 | CCCCCC1CC(CC(=O)NC(=S)Nc2ccc([N+](=O)[O-])cc2)C(=O)O1 (stereo not drawn) | -0.0907
43 | CC(=O)Nc1ccc(C(=O)Nc2cccc(S(=O)(=O)NC3=NCCC3)c2)cc1 | 4.95
44 | Cc1c(C(=O)N2CC(C)OC(C)C2)sc2nc(-c3ccc(F)cc3)cn12 (stereo not drawn) | -38.4
45 | CN(C)C1(CNC(=O)c2ccc(NS(=O)(=O)c3ccc(Cl)c(Cl)c3)cc2)CCCCC1 | -74.1
